Activity calls are given as the source filed them.
Assays:
Albumin (Bos taurus) = Albumin (Bos taurus) (UniProt P02769); assay: bovine serum albumin binders on microarray, profiling panel, artefact control for SMM control protein annotation, biochemical, small-molecule microarray, Alexa647 label, 635/667 nm fluorescence (AID 1118); details: BSA-A647 binding, fluorescence 635 nm, higher = more signal;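 note: score merges 667 nm emission intensity and signal-to-noise per printed compound spot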
[1] = small-molecule microarray binders of probe aXIP, primary screen, biochemical, NeuroSMM set, 635/667 nm fluorescence (AID 1119); details: higher = more signal, called active from +8 up or from −8 down;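 note: probe is the protein aXip251-270 applied at 1 µg/mL to compound-printed slides; binding of probe to printed compounds measured as 667 nm fluorescence plus signal to noise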
[2] = small-molecule binders of probe aNOTCH3, primary screen, biochemical, small-molecule microarray, 635/667 nm fluorescence (AID 1120); details: higher = more signal;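 note: probe is a biotin-tagged antibody raised against NOTCH3 rather than NOTCH3 protein; score merges spot fluorescence near 667 nm with spot signal to noise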
[3] = small-molecule binders of probe aNOTCH2, primary screen, biochemical, small-molecule microarray, 635/667 nm fluorescence (AID 1121); details: higher = more signal;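 note: score merges feature fluorescence read at 667 nm with its signal to noise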
[4] = target: Carbonic anhydrase 2 (Homo sapiens) (UniProt P00918); assay: CAII small-molecule binders, profiling panel, biochemical, small-molecule microarray, Alexa647-labelled CAII (AID 1122); details: CAII-A647 binding fluorescence, higher = more signal
[5] = COS7 lysate on small-molecule microarray, probe aHis, 635 nm (AID 1123); details: COS7 cell lysate, fluorescence, higher = more signal;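 note: z-score combines 667nm fluorescence intensity with signal-to-noise per printed compound spot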
[6] = compound binding in COS7 lysate, probe aLAP1, primary screen, cell lysate, small-molecule microarray (AID 1124); details: probe aLAP1, fluorescence, higher = more signal;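 note: lysate comes from COS7 cells expressing LAP1 and is applied at 0.3 µg/mL; score merges spot fluorescence near 667 nm with signal-to-noise over triplicate slides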
Sam68 (KHDRBS1) = assay: Sam68 small-molecule binders, primary screen, biochemical, small-molecule microarray, 635 nm fluorescence (AID 1125); details: small-molecule microarray binding, higher = more signal;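 note: score merges 667 nm channel intensity with signal to noise over triplicate slides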
[7] = system: Chordin-like protein 2 (CHRDL2); assay: CHRDL2 small-molecule binders, primary screen, biochemical, small-molecule microarray, 635 nm fluorescence (AID 1126); details: small-molecule microarray binding, fluorescence 635 nm; higher = more signal;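 note: printed compound slides probed with Chrdl2 protein at 4 µg/mL for 1 h at 4 C; score merges 667 nm emission intensity with signal to noise over three replicate slides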
[8] = target: Concanavalin-A (Canavalia ensiformis) (UniProt P02866); assay: ConA small-molecule binders, primary screen, artefact control for SMM control protein annotation, biochemical, small-molecule microarray, Alexa647 label, 635 nm (AID 1127); details: ConA-A647 binding fluorescence, higher = more signal;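 note: z combines 667 nm emission intensity with signal-to-noise across three replicate slides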
Concanavalin-A (Canavalia ensiformis), sequence (P02866 whole entry, looked up): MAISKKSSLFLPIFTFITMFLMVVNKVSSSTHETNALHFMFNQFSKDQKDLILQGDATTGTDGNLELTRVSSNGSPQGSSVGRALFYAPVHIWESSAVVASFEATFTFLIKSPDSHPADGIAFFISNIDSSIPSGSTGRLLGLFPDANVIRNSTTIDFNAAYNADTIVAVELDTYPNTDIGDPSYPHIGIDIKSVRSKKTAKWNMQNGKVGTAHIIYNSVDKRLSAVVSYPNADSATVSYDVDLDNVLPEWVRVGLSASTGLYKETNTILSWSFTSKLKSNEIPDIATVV

[9] = anti-His antibody binders, primary screen, artefact control for SMM control protein annotation, biochemical, small-molecule microarray, 635 nm fluorescence (AID 1128); details: anti-His Alexa647 antibody binding, higher = more signal;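 note: score merges feature fluorescence with signal-to-noise for each printed compound spot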
[10] = system: Human papillomavirus type 1a E7 protein (residues 1-88); assay: HPV1a E7 small-molecule binders, primary screen, biochemical, small-molecule microarray, residues 1-88, 635 nm (AID 1129); details: small-molecule microarray binding, fluorescence 635 nm; higher = more signal
[11] = target: Focal adhesion kinase 1 (Homo sapiens) (UniProt Q05397); assay: small-molecule microarray binders of FAK, primary screen, biochemical, 635/667 nm fluorescence, BSA, DTT (AID 1130); details: PTK2 binding, 635 nm fluorescence, higher = more signal;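 note: composite of spot emission at 667 nm and signal to noise over triplicate slides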
Focal adhesion kinase 1 (Homo sapiens), sequence (Q05397 whole entry, looked up): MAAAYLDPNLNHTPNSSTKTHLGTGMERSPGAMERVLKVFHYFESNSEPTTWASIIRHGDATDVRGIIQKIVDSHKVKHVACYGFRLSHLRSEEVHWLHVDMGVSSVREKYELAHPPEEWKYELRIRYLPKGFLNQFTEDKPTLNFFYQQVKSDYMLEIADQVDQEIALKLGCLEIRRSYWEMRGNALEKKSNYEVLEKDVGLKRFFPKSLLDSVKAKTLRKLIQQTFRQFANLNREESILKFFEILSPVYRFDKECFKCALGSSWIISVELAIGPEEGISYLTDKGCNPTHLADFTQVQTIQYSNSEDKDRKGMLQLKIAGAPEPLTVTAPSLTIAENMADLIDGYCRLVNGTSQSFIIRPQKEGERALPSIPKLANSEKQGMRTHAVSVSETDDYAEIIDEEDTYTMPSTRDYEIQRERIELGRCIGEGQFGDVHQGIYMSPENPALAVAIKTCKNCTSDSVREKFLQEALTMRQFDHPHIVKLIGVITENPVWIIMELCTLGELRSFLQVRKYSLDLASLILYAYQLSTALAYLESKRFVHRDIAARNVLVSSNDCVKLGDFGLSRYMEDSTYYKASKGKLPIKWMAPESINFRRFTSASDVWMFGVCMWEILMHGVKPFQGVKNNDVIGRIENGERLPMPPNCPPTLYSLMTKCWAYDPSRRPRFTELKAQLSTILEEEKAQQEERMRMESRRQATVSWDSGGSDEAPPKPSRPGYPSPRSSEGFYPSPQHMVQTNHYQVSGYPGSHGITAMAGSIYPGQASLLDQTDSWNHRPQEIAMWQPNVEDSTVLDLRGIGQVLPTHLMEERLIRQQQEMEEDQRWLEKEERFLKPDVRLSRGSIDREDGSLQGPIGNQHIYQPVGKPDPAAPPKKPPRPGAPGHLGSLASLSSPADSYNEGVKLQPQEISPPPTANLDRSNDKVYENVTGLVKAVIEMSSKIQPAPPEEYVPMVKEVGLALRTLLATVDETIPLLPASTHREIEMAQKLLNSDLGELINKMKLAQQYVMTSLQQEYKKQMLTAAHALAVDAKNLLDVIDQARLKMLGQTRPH

[12] = system: Fibrinogen (Alexa647-labelled); assay: fibrinogen binders on compound microarrays, profiling panel, artefact control for SMM control-protein annotation, biochemical, small-molecule microarray, 635/667 nm fluorescence (AID 1131); details: fibrinogen-A647 binding fluorescence, higher = more signal;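 note: z-score merges 667 nm fluorescence with per-spot signal-to-noise over triplicate slides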
[13] = target: Follistatin (Homo sapiens) (UniProt P19883); assay: follistatin binders on small-molecule microarrays, primary screen, biochemical, small-molecule microarray, 635/667 nm fluorescence (AID 1132); details: FST binding, 635 nm fluorescence, higher = more signal
Follistatin (Homo sapiens), sequence (P19883 whole entry, looked up): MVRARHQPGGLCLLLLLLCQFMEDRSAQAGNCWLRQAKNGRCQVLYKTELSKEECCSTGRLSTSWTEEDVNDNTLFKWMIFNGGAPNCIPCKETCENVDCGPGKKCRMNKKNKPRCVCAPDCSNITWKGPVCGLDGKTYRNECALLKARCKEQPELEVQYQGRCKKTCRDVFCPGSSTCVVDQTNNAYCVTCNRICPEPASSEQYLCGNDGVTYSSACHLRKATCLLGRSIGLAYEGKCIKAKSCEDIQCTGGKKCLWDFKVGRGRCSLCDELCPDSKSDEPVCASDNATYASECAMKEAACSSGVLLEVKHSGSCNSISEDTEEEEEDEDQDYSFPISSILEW

[14] = target: Fibroblast growth factor 2 (Homo sapiens) (UniProt P09038); assay: FGF2 binders on small-molecule microarrays, primary screen, biochemical, small-molecule microarray, 635/667 nm fluorescence (AID 1133); details: small-molecule microarray binding, FGF2, fluorescence 635/667; higher = more signal
Fibroblast growth factor 2 (Homo sapiens), sequence (P09038 whole entry, looked up): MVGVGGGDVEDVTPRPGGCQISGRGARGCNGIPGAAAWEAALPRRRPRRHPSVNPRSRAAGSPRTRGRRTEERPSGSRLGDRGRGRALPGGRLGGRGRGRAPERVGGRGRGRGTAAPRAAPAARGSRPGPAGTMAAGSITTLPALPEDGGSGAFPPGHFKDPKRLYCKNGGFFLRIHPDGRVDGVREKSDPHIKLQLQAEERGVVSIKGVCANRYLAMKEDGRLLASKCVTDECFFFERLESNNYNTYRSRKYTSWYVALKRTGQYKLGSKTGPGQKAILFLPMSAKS

[15] = mitochondrial membrane potential change in A549 cells, profiling panel, cell-based, JC-1 fluorescence, basal, 24 h, 100 nL (AID 1138); details: higher = more signal;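 note: A549 lung adenocarcinoma cells under basal conditions with no added stimulus; test concentration not given here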
Lefty1 = Lefty1 binders on small-molecule microarrays, primary screen, biochemical, small-molecule microarray, 635/667 nm fluorescence (AID 1139); details: small-molecule microarray binding, fluorescence 635/667; higher = more signal
[16] = system: wheat germ agglutinin (Triticum aestivum), Alexa647-labelled; assay: wheat germ agglutinin binders on compound microarrays, profiling panel, artefact control for SMM control-protein annotation, biochemical, small-molecule microarray, 635/667 nm fluorescence (AID 1140); details: WGA-A647 binding, 635 nm fluorescence, higher = more signal;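 note: score merges 667 nm feature emission with signal to noise over triplicate slides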
[17] = target: Luciferin 4-monooxygenase (Photinus pyralis) (UniProt P08659); assay: firefly luciferase enzyme inhibitors, primary screen, biochemical, luminescence, purified enzyme, 2006 set (AID 1141); details: SteadyGlo luminescence, 30 min, higher = more signal, called active from +8 up or from −8 down;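 note: cell-free assay with purified firefly luciferase at 100 ng per well in PBS; test concentration not given here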
Luciferin 4-monooxygenase (Photinus pyralis), sequence (P08659 whole entry, looked up): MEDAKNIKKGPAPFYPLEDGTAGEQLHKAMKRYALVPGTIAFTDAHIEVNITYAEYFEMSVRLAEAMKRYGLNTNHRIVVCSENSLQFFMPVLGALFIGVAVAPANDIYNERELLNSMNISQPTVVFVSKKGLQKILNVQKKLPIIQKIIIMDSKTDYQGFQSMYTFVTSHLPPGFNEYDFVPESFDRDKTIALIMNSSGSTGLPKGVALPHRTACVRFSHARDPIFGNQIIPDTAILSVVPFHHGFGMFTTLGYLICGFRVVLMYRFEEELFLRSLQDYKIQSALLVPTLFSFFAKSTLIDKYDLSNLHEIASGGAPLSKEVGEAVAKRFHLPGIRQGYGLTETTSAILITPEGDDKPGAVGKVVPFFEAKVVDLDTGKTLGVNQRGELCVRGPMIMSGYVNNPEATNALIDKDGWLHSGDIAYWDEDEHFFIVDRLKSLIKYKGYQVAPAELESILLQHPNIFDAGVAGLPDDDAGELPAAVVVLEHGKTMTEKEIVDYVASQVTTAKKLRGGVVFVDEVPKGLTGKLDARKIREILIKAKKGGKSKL

Albumin (Bos taurus), sequence (P02769 whole entry, looked up): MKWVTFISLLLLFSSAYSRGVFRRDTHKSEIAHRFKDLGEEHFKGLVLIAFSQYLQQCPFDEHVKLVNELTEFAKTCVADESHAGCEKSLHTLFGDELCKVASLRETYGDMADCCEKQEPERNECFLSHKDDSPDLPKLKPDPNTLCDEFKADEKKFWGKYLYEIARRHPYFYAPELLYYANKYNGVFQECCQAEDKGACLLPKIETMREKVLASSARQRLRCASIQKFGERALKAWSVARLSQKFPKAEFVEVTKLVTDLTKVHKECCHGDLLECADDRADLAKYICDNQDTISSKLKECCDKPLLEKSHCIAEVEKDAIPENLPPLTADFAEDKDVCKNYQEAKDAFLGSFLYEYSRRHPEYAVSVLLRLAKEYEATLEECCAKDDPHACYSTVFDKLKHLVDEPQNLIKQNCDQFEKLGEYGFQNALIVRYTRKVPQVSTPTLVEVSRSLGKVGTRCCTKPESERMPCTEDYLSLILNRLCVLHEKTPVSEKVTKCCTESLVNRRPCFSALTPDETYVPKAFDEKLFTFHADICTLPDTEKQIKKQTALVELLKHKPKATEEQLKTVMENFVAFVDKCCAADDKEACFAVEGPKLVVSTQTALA

Compound | composite z-score (Albumin (Bos taurus)) | composite Z-score [1] | composite z-score [2] | composite z-score [3] | composite z-score [4] | composite z-score [5] | composite z-score [6] | composite z-score (Sam68 (KHDRBS1)) | composite z-score [7] | composite z-score [8] | composite z-score [9] | composite z-score [10] | composite z-score [11] | composite z-score [12] | composite z-score [13] | composite z-score [14] | z-score [15] | composite z-score (Lefty1) | composite z-score [16] | z-score [17]
COC(=O)c1c2oc(c1C(=O)OC)C(=O)N[C@@H](C(C)C)Cn1nncc1C1(CCCCC1)NC(=O)N[C@H](CO)CC2 | 0.543 | 0.559 (inactive) | -0.126 | -0.131 | 0.86 | 0.942 | -0.162 | -0.0929 | -0.573 | 0.77 | -0.614 | -0.622 | 0.195 | -1.26 | -0.238 | 0.0484 | 2.33 | 0.0278 | -0.719 | -1.25 (inactive)
CCCCCN1CC=CC23O[C@@H]4/C=C\CCC(C)OC(=O)C4[C@H]2C(=O)N(CCO)[C@@H]3C1=O (stereo not given in full) | -1.09 | 0.547 (inactive) | -0.28 | -0.172 | 0.905 | 0.663 | 0.0877 | -0.106 | -1.79 | -0.773 | 1.31 | -0.85 | -0.081 | -2.44 | -0.869 | -1.2 | 0.33 | -0.853 | -0.564 | -0.967 (inactive)
O=C1c2ccccc2[C@@]2(Cc3ccccc3N(CC(F)(F)F)C2=O)[C@H](c2ccc(CO)cc2)N1Cc1ccccc1C(F)(F)F | -1.22 | 0.112 (inactive) | -0.0647 | -0.159 | 0.272 | -0.229 | 0.134 | -0.142 | -2.04 | -1.83 | -1.58 | -2.19 | -0.795 | -1.47 | -2.04 | -0.882 | 0.972 | -1.87 | -1.69 | -0.903 (inactive)
COCCOC(=O)N1C(=O)[C@@]2(c3cc(C#CC4(O)CCCCCC4)ccc31)[C@H](c1ccc(O)cc1)N1[C@H](c3ccccc3)[C@H](c3ccccc3)OC(=O)[C@H]1[C@@H]2C(N)=O | 0.93 | -0.108 (inactive) | 0.0196 | -0.044 | 0.704 | 1.81 | 1.34 | 1.33 | -0.485 | 0.641 | 1.53 | 0.745 | 1.36 | -0.173 | 0.419 | 0.308 | 0.446 | 0.462 | 0.706 | -1.37 (inactive)
O=C1N(CCS(=O)(=O)c2ccccc2)Cc2ccccc2[C@@H]2OC(c3ccc(OCCCO)cc3)=N[C@]12Cc1ccccc1 | -0.0444 | 1.83 (inactive) | 0.165 | 0.0042 | 0.742 | 2.84 | 0.599 | 1.29 | 0.286 | 1.13 | 3.33 | 1.27 | 0.526 | 0.988 | 1.34 | 1.68 | -0.0106 | 1.1 | 1.23 | -2.12 (inactive)
CCCNC(=O)[C@@H]1c2ccccc2C(=O)N(Cc2cc(C(F)(F)F)cc(C(F)(F)F)c2)[C@H]1c1ccc(CO)cc1 | -0.419 | -0.251 (inactive) | -0.0343 | -0.194 | 0.422 | 0.64 | 0.227 | 0.679 | -0.608 | 0.234 | 0.14 | 0.541 | 0.452 | 0.0967 | 0.652 | 0.213 | 0.904 | 0.0044 | 0.14 | -0.831 (inactive)

From PubChem BioAssay
